# From PubChem BioAssay
# USP2a inh: qHTS Assay for Inhibitors of Ubiquitin-specific Protease USP2a Using CHOP2 as the Reporter | Ubiquitin carboxyl-terminal hydrolase 2 (Homo sapiens), O75604 | USP2 core, Ub-CHOP2 coupled fluorogenic reporter, 485/531 | Potency, µM (doses to about 38.3 µM), actives largely listed as inhibitors | 0.01% of 330,000 active | AID 463254, 2010
# Target sequence (O75604 whole entry, looked up): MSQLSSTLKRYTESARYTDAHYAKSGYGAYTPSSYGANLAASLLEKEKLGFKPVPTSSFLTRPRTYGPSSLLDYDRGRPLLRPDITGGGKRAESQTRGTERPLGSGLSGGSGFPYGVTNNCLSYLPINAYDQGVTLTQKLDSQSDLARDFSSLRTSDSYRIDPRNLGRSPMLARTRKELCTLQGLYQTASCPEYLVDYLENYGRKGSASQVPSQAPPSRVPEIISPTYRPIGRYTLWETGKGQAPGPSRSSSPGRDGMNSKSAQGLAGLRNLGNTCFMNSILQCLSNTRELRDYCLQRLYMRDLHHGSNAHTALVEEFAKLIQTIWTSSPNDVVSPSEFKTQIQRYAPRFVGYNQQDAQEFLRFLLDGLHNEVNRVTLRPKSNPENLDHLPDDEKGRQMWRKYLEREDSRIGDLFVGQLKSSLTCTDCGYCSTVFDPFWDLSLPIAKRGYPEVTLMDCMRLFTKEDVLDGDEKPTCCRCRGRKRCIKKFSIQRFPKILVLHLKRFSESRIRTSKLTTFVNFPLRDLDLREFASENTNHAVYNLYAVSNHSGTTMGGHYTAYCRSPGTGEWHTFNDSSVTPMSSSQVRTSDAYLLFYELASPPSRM
#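 Cell-free coupled assay: 10nM USP2 core preincubated 30min RT with compound in Tris-HCl pH 8.0/CaCl2/CHAPS buffer, then 25nM Ub-CHOP2 and 25nM reporter substrate; fluorescence (Ex 485/Em 531) read after 60min RT, normalized to NEM inhibition, concentration-response curves fitted.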
# Eya2 inh: qHTS Assay for Inhibitors of the Phosphatase Activity of Eya2; Potency, µM (doses to about 76.9 µM), usual class: inhibitors; 0.006% of 330,000 active; AID 488837, 2010; recombinant Eya2, OMFP fluorescence dephosphorylation (OMFP is methylfluorescein phosphate); Protein phosphatase EYA2 (Homo sapiens), O00167
#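 Eya2 protein (added as 0.2 uM solution) was preincubated with compound for 10 min at ambient temperature in 50 mM HEPES pH 7.5, 50 mM NaCl, 5 uM MgCl2, 0.05% BSA, 1 mM DTT. OMFP (added at 50 uM) then reacted 10 min; fluorescence read at 485/525 nm.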
# FBPA coupling cs: qHTS Assay for Inhibitors of Fructose-1,6-bisphosphate Aldolase from Giardia Lamblia: Coupling assay counterscreen. coupling enzyme system counterscreen, AmpLite Red fluorescence. activity change, negative = inhibition, % at 58.2 µM, hits read low. 0.67% of 290,000 active. AID 2472, 2010; in the data active = activity change below about -30%
#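 Activity here indicates interference with the coupling reaction, not aldolase inhibition. Compounds at 57.5 uM final met coupling enzymes for 10 min at RT; substrate and AmpLite Red detection followed, with a 525/598 nm fluorescence read after 20 min.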
# PI4K2A inh: qHTS for small molecular inhibitors of PI4K2A | Phosphatidylinositol 4-kinase type 2-alpha (Homo sapiens), Q9BTU6 | purified PI4K2A, ADP-Glo luminescence, 1 h; hits give low values | activity change, negative = inhibition, % at 76.9 µM | 0.13% of 420,000 active; in the data active = activity change below about -50%; inconclusive = mostly about -30% to -49%
#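 ADP-Glo luminescence measured ADP generated by PI4K2A enzyme (4 ug/mL before mixing) with 1.2 mM PI substrate (pre-mix) and 300 microM ATP (pre-mix). Tris pH7.5 buffer with MgCl2, Triton X-100; 1 h reaction at ambient temperature.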
# GALK inhibitor: qHTS Assay for Inhibitors of Human Galactokinase (GALK) | P51570 | 0.007% of 270,000 active | AID 1868, 2009 | Purified GALK, Kinase-Glo residual ATP luminescence | Potency, µM (top dose mostly 57.5 µM), actives largely listed as inhibitors
#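 The enzyme phosphorylates galactose (100 uM) using ATP (35 uM); inhibition is detected as higher residual ATP, quantified by bioluminescence after 1 h reaction at room temperature, pH 8.0.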
# USP1-UAF1 inh: Inhibitors of USP1/UAF1: Primary Screen. Potency, µM (series often up to 57.1 µM), most hits filed as inhibitors. AID 743255, 2014. recombinant USP1/UAF1, Ub-Rhodamine cleavage fluorescence. 0.23% of 390,000 active. Ubiquitin carboxyl-terminal hydrolase 1 (Homo sapiens), O94782; note: nearly all actives have a fitted effect of over 60% in size
#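 Step one: compound is pinned into 1nM USP1/UAF1 in HEPES pH 7.8 buffer with TCEP. Step two: 15 min room-temperature incubation. Step three: Ub-Rho (150nM final) starts cleavage, tracked by fluorescence over six one-minute reads.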
# Numbers stand for hits; n = inactive; u = inconclusive; x = no result given; ! = repeats disagree. Only some compounds are listed: those with a hit (about 0.71% of all), similar ones and a draw of the others. Unless noted, calls come from the whole dose curve; as a rule, active = well fitted curve in the direction sought with a large enough effect; inconclusive = small, poorly fitted or top-dose-only effect, or another doubt; inactive = no such curve, though single readings can be large; an effect the other way counts as inactive or inconclusive.
SMILES,USP2a inh,Eya2 inh,FBPA coupling cs,PI4K2A inh,GALK inhibitor,USP1-UAF1 inh
CCCNC(=O)COC(=O)/C=C/c1cccc(F)c1,n,n,n,n,n,n
CSc1nc(-c2ccco2)nn1S(=O)(=O)c1ccc(C)cc1,n,n,-34.3,n,n,n
O=C1NC(=O)C2(N1)c1ccccc1-c1ccccc12,x,x,x,n,x,n
Cc1cccc(N2C(=O)c3cccc4c(N)ccc(c34)C2=O)c1,u,u,n,n,n,28.2µM
COc1ccccc1NC(=O)c1sc2nc(C)c(C(=O)Nc3ccc(C)cc3C)c(-c3ccco3)c2c1N,x,x,x,n,x,n
CCOc1ccccc1-c1nnc2n1N=C(c1cc(OC)cc(OC)c1)CS2,x,x,n,x,x,x
Cc1ccc(-c2ccccc2NC(=O)CCl)o1,n,n,-50,n,x,n
Cc1ccc(S(=O)(=O)N2C(N)=C(C(=O)NCc3ccc(Br)cc3)C(c3ccc(Cl)cc3)C2C(=O)c2ccccc2)cc1 (centres undefined),x,x,x,n,x,x
Cc1ccc(CN=Cc2[nH]c3ccc(Br)c(Cl)c3c2O)cc1,n,n,-40,n,n,u
O=C1Cc2ccccc2Sc2cc(OCCCN3CCCCC3)ccc21,n,n,n,n,n,n
O=C(N/N=C/c1cccc(Oc2ccccc2)c1)c1ccccc1Br,n,n,-32.0,n,n,n
CCCCCCCCCCCCC/C=C/[C@@H](O)[C@H](CO)NC(=O)CCCCC,x,x,n,x,x,x
Oc1c(C=NCc2ccc(F)cc2)[nH]c2ccc(Br)c(Cl)c12,n,n,n,x,n,x
Cc1nc2cnc(OCc3ccccc3)nc2n(CCc2ccccc2)c1=O,x,x,n,x,x,x
NNc1nc(C(F)(F)F)nc2ccccc12,n,n,n,n,n,n
COc1ccc2c(c1)CCc1cnc(N)nc1-2,n,n,n,n,n,n
C=CCOC(=O)N[C@H](c1ccccc1)[C@H](C)/C=C/CC(=O)OC,x,x,x,n,x,x
O=C(N/N=C/c1ccc(O)cc1)c1ccncc1,n,n,n,n,n,n
COC(=O)CCC(=O)OC1(C)C(=O)C2=COC(c3ccc(OC)cc3)=CC2=C(Br)C1=O (centres undefined),n,n,n,u,n,u
C=C1CCN(C(CC(C)C)C(=O)O)S(=O)(=O)c2ccccc21 (centres undefined),x,x,n,x,x,x
O=C(CSc1nc2ccc(Cl)cc2[nH]1)c1ccc2c(c1)OCO2,n,n,-36.1,n,n,n
Cc1ccc(-n2nnc(-c3nccn3C)n2)cc1,n,n,n,-52.5,n,n
COC(=O)CCC(=O)OC1(C)C(=O)C2=CN(CCN3CCOCC3)C(c3ccc(OC)cc3)=CC2=C(Br)C1=O (centres undefined),n,n,-37!,x,n,x
CC(C)(C)N1C(=O)[C@H]2[C@H]3[C@H](O)[C@H](O)C/C(=N/NC(=O)OCc4ccccc4)[C@@H]3CC[C@@H]2C1=O,x,x,n,x,x,x
C/C=C/C1Oc2ccc(OC)cc2N2C(=O)C(C)C(OCOC)C12 (centres undefined),x,x,n,x,x,x
COc1cc(/C=C2\CC/C(=C\c3cc(OC)c(OC)c(OC)c3)C2=O)cc(OC)c1OC,n,n,n,n,n,u
O=S(=O)(O)c1cc(O)c2ccc(Nc3ccccc3)cc2c1,x,x,x,n,x,n
